Reference: PubChem BioAssay
Values without a mark were called inactive. Entries that show only a call come without a potency. For some of these results: Potency and affinity values are given separately. The source made the active and inactive calls. Unless noted, how the calls were made is not given here.

Key:
[1] = antimalarial activity against Dd2 strain (AID 2302;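 active means growth inhibition above 50% at the single 2 µM test dose, taken to imply half-maximal potency below 2 µM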); details: P. falciparum Dd2 in RBCs, LDH growth readout, 72 h; at 2 µM; stronger effect = higher value
[2] = HepG2 cytotoxicity, primary screen, cytotoxicity control for P. falciparum antimalarial project, cell-based, ATP luminescence (AID 2303;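 active means inhibition above 50%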); details: HepG2 viability, 24-48 h, at 10 µM, stronger effect = higher value
[3] = molecular target: L-lactate dehydrogenase (Plasmodium falciparum (isolate CDC / Honduras)) (UniProt Q27743); test: PfLDH activity inhibition – cell lysate, 3D7 strain, counter-screen for P. falciparum growth inhibition project (AID 2304); details: P. falciparum 3D7 crude extract, LDH APAD/NBT absorbance; at 2 µM; stronger effect = higher value
[4] = inhibition of 3D7 malaria parasite growth – strain 3D7 (AID 2306); details: P. falciparum 3D7 erythrocytic growth, LDH absorbance, 72 h; at 2 µM; stronger effect = higher value
[5] = molecular target: Calcium-dependent protein kinase 1 (Plasmodium falciparum (isolate 3D7)) (UniProt P62344); test: PfCDPK1 kinase inhibitors, biochemical, TCAMS library (AID 1159585; cut-off not given, nearly all actives have IC50 up to about 0.98 µM;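 further: inhibitors leave more ATP so luminescence rises with inhibition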); details: recombinant PfCDPK1, Kinase-Glo ATP depletion luminescence
[6] = molecular target: Plasmodium falciparum protein kinase 6 (PK6, PF3D7_1337100) (UniProt Q8IDW1); test: PfPK6 kinase inhibitors, biochemical, TCAMS library (AID 1159586); details: recombinant PfPK6, Kinase-Glo ATP depletion luminescence
[7] = molecular target: Protein kinase 7 (PK7), Plasmodium falciparum 3D7 (PF3D7_0213400) (UniProt Q7YTF7); test: inhibition of Plasmodium PK7 catalytic activity – biochemical, TCAMS antimalarial set, Kinase-Glo luminescence (AID 1159587); details: recombinant PfPK7, Kinase-Glo ATP depletion luminescence
[8] = molecular target: Calcium-dependent protein kinase 4 (Plasmodium falciparum (isolate 3D7)) (UniProt Q8IBS5); test: PfCDPK4 kinase inhibitors, biochemical, TCAMS library (AID 1159588; cut-off not given, nearly all actives have IC50 up to about 0.91 µM); details: recombinant PfCDPK4, Kinase-Glo ATP depletion luminescence
Sequence of Calcium-dependent protein kinase 4 (Plasmodium falciparum (isolate 3D7)) (Q8IBS5 whole entry, looked up): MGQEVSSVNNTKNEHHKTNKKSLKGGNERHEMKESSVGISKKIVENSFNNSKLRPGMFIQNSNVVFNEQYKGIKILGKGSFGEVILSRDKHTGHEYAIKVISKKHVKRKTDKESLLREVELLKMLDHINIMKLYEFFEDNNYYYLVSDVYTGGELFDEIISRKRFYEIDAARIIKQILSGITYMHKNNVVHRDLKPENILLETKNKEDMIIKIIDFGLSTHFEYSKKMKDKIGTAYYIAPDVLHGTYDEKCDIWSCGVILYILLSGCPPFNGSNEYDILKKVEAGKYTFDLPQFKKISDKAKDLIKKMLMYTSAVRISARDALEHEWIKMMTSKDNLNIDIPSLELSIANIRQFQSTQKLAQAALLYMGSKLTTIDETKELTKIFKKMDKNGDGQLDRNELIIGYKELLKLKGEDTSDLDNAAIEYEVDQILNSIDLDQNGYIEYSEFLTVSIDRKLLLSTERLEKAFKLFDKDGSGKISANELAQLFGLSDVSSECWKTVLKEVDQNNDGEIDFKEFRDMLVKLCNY

Sequence of L-lactate dehydrogenase (Plasmodium falciparum (isolate CDC / Honduras)) (Q27743 whole entry, looked up): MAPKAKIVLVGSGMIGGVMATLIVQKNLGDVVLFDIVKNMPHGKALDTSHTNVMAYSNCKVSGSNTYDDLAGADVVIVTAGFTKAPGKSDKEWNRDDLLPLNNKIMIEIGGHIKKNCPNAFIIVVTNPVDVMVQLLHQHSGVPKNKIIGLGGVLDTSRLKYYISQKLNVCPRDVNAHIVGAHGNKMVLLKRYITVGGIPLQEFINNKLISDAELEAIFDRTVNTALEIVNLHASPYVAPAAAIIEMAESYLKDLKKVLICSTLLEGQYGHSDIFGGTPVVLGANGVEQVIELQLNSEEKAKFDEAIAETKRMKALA
Sequence of Plasmodium falciparum protein kinase 6 (PK6, PF3D7_1337100) (Q8IDW1 1-305): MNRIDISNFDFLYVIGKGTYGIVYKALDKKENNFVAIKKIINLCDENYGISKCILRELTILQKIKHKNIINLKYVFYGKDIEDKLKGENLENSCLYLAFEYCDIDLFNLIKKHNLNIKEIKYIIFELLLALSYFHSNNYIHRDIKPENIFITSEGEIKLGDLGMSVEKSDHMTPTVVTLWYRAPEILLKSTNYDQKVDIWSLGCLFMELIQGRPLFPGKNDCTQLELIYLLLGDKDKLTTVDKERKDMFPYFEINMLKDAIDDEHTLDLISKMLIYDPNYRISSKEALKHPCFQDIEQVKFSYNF
Sequence of Protein kinase 7 (PK7), Plasmodium falciparum 3D7 (PF3D7_0213400) (Q7YTF7 1-343): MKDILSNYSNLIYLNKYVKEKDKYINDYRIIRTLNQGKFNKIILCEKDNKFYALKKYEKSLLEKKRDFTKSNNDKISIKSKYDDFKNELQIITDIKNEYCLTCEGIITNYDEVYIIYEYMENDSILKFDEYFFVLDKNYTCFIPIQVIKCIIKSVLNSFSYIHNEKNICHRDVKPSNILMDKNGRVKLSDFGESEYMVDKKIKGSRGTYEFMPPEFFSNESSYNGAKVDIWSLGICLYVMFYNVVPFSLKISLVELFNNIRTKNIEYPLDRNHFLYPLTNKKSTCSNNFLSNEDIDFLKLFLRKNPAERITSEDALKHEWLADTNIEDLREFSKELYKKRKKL
Sequence of Calcium-dependent protein kinase 1 (Plasmodium falciparum (isolate 3D7)) (P62344 whole entry, looked up): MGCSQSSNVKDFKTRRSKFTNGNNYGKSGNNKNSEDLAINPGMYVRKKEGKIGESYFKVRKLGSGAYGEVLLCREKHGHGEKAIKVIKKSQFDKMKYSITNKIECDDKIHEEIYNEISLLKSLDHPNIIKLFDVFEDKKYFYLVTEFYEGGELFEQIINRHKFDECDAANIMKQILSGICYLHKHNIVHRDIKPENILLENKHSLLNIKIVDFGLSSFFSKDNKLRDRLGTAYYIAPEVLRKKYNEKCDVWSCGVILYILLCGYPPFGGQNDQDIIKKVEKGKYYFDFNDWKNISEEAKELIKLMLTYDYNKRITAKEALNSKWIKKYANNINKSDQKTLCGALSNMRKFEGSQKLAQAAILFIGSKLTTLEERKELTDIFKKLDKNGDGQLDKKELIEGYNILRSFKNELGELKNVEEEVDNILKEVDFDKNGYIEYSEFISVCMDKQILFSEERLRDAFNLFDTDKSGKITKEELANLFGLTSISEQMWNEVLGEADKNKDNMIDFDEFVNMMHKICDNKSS

SMILES	growth inhibition [1]	inhibition [2]	inhibition [3]	growth inhibition [4]	outcome [5]	outcome [6]	outcome [7]	outcome [8]
CNC(=O)c1c(NC(=O)c2cccs2)sc2c1CCCC2	2%	2%	-1%	94% (active)	inactive	inactive	inactive	inactive
Oc1cccc(-c2nc3ccc(C4=N[C@@H]5CCCC[C@H]5N4)cc3[nH]2)c1	99% (active)	3%	2%	94% (active)	inactive	inactive	inactive	inactive
CC(C)(C)OC(=O)/C=C(\C(=O)OCc1ccc([N+](=O)[O-])cc1)c1csc(NC(c2ccccc2)(c2ccccc2)c2ccccc2)n1	97% (active)	2%	3%	96% (active)	inactive	inactive	inactive	inactive
CC(Cc1ccc(NC(=O)c2ccc(CC(C)NCc3ccc(Cl)c(Cl)c3)cc2)cc1)NCCc1cccc(Cl)c1 (stereo not drawn)	33%	26%	4%	92% (active)	inactive	inactive	inactive	inactive
COc1cc(Cc2cnc(N)nc2N)cc(OCCCCCCN2C(=O)c3ccccc3C2=O)c1OC	3%	15%	2%	95% (active)	inactive	inactive	inactive	inactive
COc1cc(Nc2nc(N)c3cc(OC)c(OC)cc3n2)cc(OC)c1	102% (active)	7%	4%	101% (active)	inactive	inactive	inactive	inactive
O=C(N[C@@H](CC1CCCCC1)C(=O)NC1CCCCC1)c1ccc(O)c(-c2cccc(C(F)(F)F)c2)c1	95% (active)	-7%	-1%	100% (active)	inactive	inactive	inactive	inactive
Cc1nc(-c2ccc(-c3ccc(C(=O)Nc4ccc(I)c(OCC5CCCN5C)c4)cc3)c(C)c2)no1 (stereo not drawn)	39%	100% (active)	-2%	97% (active)	inactive	inactive	inactive	inactive
Cc1cccc2[nH]c(-c3ccc(-c4cccc(NC(=O)Nc5cccc(C#N)c5)c4)cc3)nc12	86% (active)	25%	7%	102% (active)	inactive	inactive	inactive	inactive
Cc1c(CC(=O)NCCC2CCN(CCCCCNC(=O)/C=C/c3ccc(Cl)c(Cl)c3)CC2)sc2ccc(Cl)cc12	8%	59% (active)	0%	92% (active)	inactive	inactive	inactive	inactive
C[C@H]1CN(Cc2cccc(-c3cc(CNC(=O)c4cccc(C(=O)c5ccc(Cl)c(Cl)c5)c4)ccc3F)c2)CCN1	42%	40%	2%	85% (active)	inactive	inactive	inactive	inactive
N=c1sc2ccccc2n1CC(O)c1ccc(Cl)c(Cl)c1 (stereo not drawn)	74% (active)	4%	-2%	99% (active)	inactive	inactive	inactive	inactive
O=C(Nc1ccc(C2=NC3CCCCC3N2)cc1)Nc1ccc(C2=NC3CCCCC3N2)cc1 (stereo not drawn)	76% (active)	7%	0%	88% (active)	inactive	inactive	inactive	inactive
Cc1ccccc1C1CCN(C2CCC(NC(=O)/C=C/c3ccc4c(c3)OC(F)(F)O4)CC2)CC1 (stereo not drawn)	39%	75% (active)	2%	100% (active)	inactive	inactive	inactive	inactive
COc1ccc(OCC(=O)Nc2cc(-c3nc4ccccc4[nH]3)ccc2Cl)cc1	33%	18%	-4%	94% (active)	inactive	inactive	inactive	inactive
Cc1noc(C)c1-c1ccc2c(Nc3ccccc3C(C)(C)C)c(C(=O)NC3CCCC3)cnc2c1	79% (active)	27%	-3%	93% (active)	inactive	inactive	inactive	inactive
Cc1cc(C)cc(OCC(O)CN(Cc2cc(Cl)cc(Cl)c2)C(=O)Nc2ccccc2Cl)c1 (stereo not drawn)	37%	-1%	2%	93% (active)	inactive	inactive	inactive	inactive
CC(=O)N1CCC(C(=O)Nc2ccc(-c3cccc(-c4nc5ccc(C(F)(F)F)cc5[nH]4)c3)cc2)CC1	33%	82% (active)	-9%	88% (active)	inactive	inactive	inactive	inactive
c1ccc(C2CCN(Cc3ccc(-c4c[nH]c5nc(NC6CCCC6)ncc45)cc3)CC2)cc1	9%	39%	-1%	82% (active)	inactive	inactive	inactive	inactive
OCC1CCN(Cc2ccc(-c3ccc(-c4nc5ccc(C(F)(F)F)cc5[nH]4)cc3)cc2)CC1	91% (active)	17%	-2%	100% (active)	inactive	inactive	inactive	inactive
O=C(NCC1CCN(CC2CCCCC2)C1)c1cc(-c2cccc(Cl)c2)cs1 (stereo not drawn)	8%	51% (active)	5%	85% (active)	inactive	inactive	inactive	inactive

SMILES	growth inhibition [1]	inhibition [2]	inhibition [3]	growth inhibition [4]	outcome [5]	outcome [6]	outcome [7]	outcome [8]
Cn1c(N)c(C(=O)CSc2ncc(-c3ccc(F)cc3)n2Cc2ccccc2)c(=O)n(C)c1=O	66% (active)	11%	1%	88% (active)	inactive	inactive	inactive	inactive
CS(=O)(=O)c1ccc(CNCc2ccc(-c3cccc(-c4nc5ccccc5[nH]4)c3)cc2)cc1	88% (active)	17%	-7%	100% (active)	inactive	inactive	inactive	inactive
CCNc1cc(CCCC(=O)OCC)nc(Nc2ccc(C)cc2)n1	63% (active)	17%	-4%	101% (active)	inactive	inactive	inactive	inactive
COc1ccc2nccc([C@@H](O)CN3CCC(NCc4cc5ccccc5s4)CC3)c2c1	53% (active)	8%	3%	97% (active)	inactive	inactive	inactive	inactive
O=C(Nc1nc(-c2ccccn2)cs1)c1ccccc1COc1ccccc1	42%	34%	-2%	83% (active)	inactive	inactive	inactive	inactive
CC[C@H](C)CNC(=O)c1cncc(-c2cccc(CN3CCC(N4CCCC4)CC3)c2)c1	5%	-1%	6%	97% (active)	inactive	inactive	inactive	inactive
CCC[C@@H]([C@@H](CC1CCC(C)CC1)C(=O)N[C@@H](CCCNc1ncccn1)C(=O)Nc1nccs1)N(O)C=O (stereo partly drawn)	98% (active)	10%	5%	98% (active)	inactive	inactive	inactive	inactive
O=C(C(=O)c1ccc(Nc2ccnc3cc(-c4ccccn4)ccc23)cc1)c1ccccc1	34%	22%	-4%	93% (active)	inactive	inactive	inactive	inactive
CCN(CC)CCN(Cc1ccc(-c2ccc(C(F)(F)F)cc2)cc1)C(=O)Cn1cc(Cc2cnn(C)c2)c(=O)n2nc(-c3ccccc3)cc12	74% (active)	18%	-2%	100% (active)	inactive	inactive	inactive	inactive
Cc1occc1C(=O)Nc1nc(-c2ccccn2)nc2ccsc12	98% (active)	68% (active)	5%	98% (active)	inactive	inactive	inactive	inactive
C[C@H](NC(=O)[C@H](CCCCNC(=O)OC(C)(C)C)NC(=O)OC(C)(C)c1ccc(-c2ccccc2)cc1)C(=O)OCc1ccccc1	1%	4%	-7%	97% (active)	inactive	inactive	inactive	inactive
CN1CCCN(Cc2ccc(-c3ccc(NC(=O)c4ccc(Cl)cc4)cc3)cc2)CC1	67% (active)	58% (active)	3%	96% (active)	inactive	inactive	inactive	inactive
CCCNCc1ccc(-c2ccc(CN(C(=O)c3nn(-c4ccccc4)nc3C)C(C)CN(C)C)cc2)nc1 (stereo not drawn)	95% (active)	27%	-8%	95% (active)	inactive	inactive	inactive	inactive
O=C(Nc1ccc(F)cc1)N1CCCN(c2ccnc3cc(Cl)ccc23)CC1	16%	7%	-1%	97% (active)	inactive	inactive	inactive	inactive
Cc1ccc(C2=NNC3(S2)C(=O)N(C)c2ccccc23)cc1 (stereo not drawn)	12%	36%	5%	82% (active)	inactive	inactive	inactive	inactive
CC(Cc1ccc(NS(=O)(=O)c2ccc(CC(C)NCCc3cccc(Cl)c3)cc2)cc1)NCCc1cccc(Cl)c1 (stereo not drawn)	38%	12%	4%	100% (active)	inactive	inactive	inactive	inactive
COc1cccc(NC(=O)NC2CCN(c3ccnc(Nc4ccc(F)cc4)n3)C2)c1 (stereo not drawn)	71% (active)	9%	-2%	100% (active)	inactive	inactive	inactive	inactive
Oc1ccc(Cl)cc1Nc1nc(C(F)(F)F)nc2ccccc12	63% (active)	16%	5%	86% (active)	inactive	inactive	inactive	inactive
Cc1cc(NC(=O)NCCN2CCC(NS(=O)(=O)c3ccc(C(F)(F)F)cc3)C2)c2ccccc2n1 (stereo not drawn)	39%	15%	-3%	96% (active)	inactive	inactive	inactive	inactive
O=C(NC1CCN(Cc2ccccc2)CC1)c1cccc(-c2nc3ccc(Cl)cc3[nH]2)c1	-1%	6%	-3%	98% (active)	inactive	inactive	inactive	inactive
